Screening data (PubChem BioAssay)
IP6K1 inh: IP6K1 kinase inhibition | IP6K1 kinase, ADP-Glo luminescence, 2 h; hits give low values | activity change, % (series mostly up to about 58 µM) | hit rate 0.81% among 140,000 | Q92551; in the data active = activity change below about -25%
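ADP-Glo luminescence measures ADP made by human IP6K1 during a 2 h RT reaction with ATP/IP6 (mix at 1.3 mM/130 uM); top library doses 57.5 and 19.1 uM final.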
KDM5B inhibitor: blocks human KDM5B histone demethylase activity | Q9UGL1 | KDM5B demethylase, FDH-coupled NADH fluorescence (FDH is formaldehyde dehydrogenase) | Potency, µM (doses to about 57.7 µM), most hits filed as inhibitors | hit rate 2.6% among 220,000; note: nearly all actives have a fitted effect of over 70% in size
Target sequence (Q9UGL1 whole entry, looked up): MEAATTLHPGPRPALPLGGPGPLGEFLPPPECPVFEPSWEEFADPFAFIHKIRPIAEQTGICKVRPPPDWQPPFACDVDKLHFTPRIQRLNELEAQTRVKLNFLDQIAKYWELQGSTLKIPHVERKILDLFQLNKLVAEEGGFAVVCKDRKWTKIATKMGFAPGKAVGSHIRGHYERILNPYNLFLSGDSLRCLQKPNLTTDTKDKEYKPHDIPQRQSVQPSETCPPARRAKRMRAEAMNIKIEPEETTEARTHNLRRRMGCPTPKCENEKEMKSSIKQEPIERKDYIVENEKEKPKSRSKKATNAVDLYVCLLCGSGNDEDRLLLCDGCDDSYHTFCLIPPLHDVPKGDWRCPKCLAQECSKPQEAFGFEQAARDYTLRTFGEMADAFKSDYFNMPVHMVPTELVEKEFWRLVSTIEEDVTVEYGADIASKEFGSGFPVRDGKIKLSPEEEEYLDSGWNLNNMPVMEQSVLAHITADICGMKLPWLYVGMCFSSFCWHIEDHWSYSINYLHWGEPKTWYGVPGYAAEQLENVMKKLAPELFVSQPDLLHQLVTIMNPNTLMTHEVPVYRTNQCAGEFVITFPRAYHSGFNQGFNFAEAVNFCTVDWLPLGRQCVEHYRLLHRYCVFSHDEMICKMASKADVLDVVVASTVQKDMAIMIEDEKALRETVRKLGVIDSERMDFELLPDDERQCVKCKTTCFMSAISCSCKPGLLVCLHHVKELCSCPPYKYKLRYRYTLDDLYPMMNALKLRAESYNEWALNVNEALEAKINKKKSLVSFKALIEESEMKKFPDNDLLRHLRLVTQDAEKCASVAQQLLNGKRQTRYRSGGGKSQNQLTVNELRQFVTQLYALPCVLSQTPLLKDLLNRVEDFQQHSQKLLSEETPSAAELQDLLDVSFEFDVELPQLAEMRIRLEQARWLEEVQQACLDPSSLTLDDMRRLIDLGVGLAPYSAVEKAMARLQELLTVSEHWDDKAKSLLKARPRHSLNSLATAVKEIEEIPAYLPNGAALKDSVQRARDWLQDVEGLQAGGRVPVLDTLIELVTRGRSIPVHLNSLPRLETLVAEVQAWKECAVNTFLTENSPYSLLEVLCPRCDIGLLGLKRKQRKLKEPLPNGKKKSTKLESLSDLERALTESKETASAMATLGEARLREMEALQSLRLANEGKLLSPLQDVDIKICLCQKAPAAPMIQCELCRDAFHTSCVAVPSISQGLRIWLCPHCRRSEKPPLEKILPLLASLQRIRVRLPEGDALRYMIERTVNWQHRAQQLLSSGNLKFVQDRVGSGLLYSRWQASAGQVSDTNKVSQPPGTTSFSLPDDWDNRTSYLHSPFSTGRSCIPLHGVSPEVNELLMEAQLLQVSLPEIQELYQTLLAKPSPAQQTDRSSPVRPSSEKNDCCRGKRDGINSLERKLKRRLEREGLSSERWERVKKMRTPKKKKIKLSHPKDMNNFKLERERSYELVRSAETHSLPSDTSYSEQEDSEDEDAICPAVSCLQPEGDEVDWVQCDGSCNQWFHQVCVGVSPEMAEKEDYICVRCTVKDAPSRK
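Here, H3K4me3 peptide (12.5 µM in substrate mix) is demethylated by KDM5BΔAP, 200 nM final, after 10 min compound exposure. Formaldehyde product is coupled through FDH (0.25 U/mL in mix) to NADH fluorescence; 30-min ΔRFU feeds dose-response curves.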
IP6K1 inh cnf: confirmation of human IP6K1 inhibitors; shares compounds with IP6K1 inh; recombinant IP6K1 kinase, ADP-Glo luminescence, 2 h; Potency, µM (highest dose often 49 µM), hits mostly inhibitors; hit rate 13% among 1,200; note: nearly all actives have a fitted effect of over 65% in size
Each line names hits and unclear results; the compound was inactive in the other large screens (follow-up assays come after a bar, where shown); ! = not confirmed by another sample. This is a sample that favours compounds with a hit; in the whole collection about 2.8% have one here. Unless noted, calls come from the whole dose curve; as a rule, active = well fitted inhibition curve with a large enough effect; inconclusive = small, poorly fitted or top-dose-only effect; inactive = no such curve, though single readings can be large or run the other way.

CN1Cc2cc(F)ccc2NCCC1=O	none (no result: KDM5B inhibitor)
COc1ccc(NC(=O)NC[C@H]2O[C@@H]3C[C@@H](CC(=O)NCc4cnn(C)c4)O[C@@H]3[C@@H]2O)cc1	none
OCCCNc1cc(-c2ccnc(Nc3cccc(Cl)c3)n2)ccn1	IP6K1 inh -26 (no result: KDM5B inhibitor) | IP6K1 inh cnf inconclusive
CN1C(=O)NC(Cc2c[nH]c3c(Cl)cccc23)C1=O (stereo not drawn)	none (no result: IP6K1 inh, KDM5B inhibitor) | IP6K1 inh cnf inactive
COc1ccc2cc(C(=O)N3CCc4n[nH]c(=O)n4CC3)[nH]c2c1	KDM5B inhibitor inconclusive
Cc1ccc(C(=O)Nc2ccc3oc(-c4cccnc4)nc3c2)c(Cl)c1	IP6K1 inh -30, KDM5B inhibitor inconclusive | IP6K1 inh cnf inconclusive
Cc1cccc(NC(=O)C2CC(=O)N(c3n[nH]c4cccc(F)c34)C2)c1 (stereo not drawn)	KDM5B inhibitor inconclusive
COc1ccc(-c2nc3ncccc3[nH]2)cc1	IP6K1 inh -27!, KDM5B inhibitor 32µM! | IP6K1 inh cnf inconclusive
CCOc1ccc(NC(=O)CN(c2ccc(Cl)cc2C)S(=O)(=O)c2ccccc2)cc1	IP6K1 inh -25 | IP6K1 inh cnf inactive
CCOc1cccc(-c2noc(-c3nnn4c3COC(c3ccc(F)cc3)C4)n2)c1 (stereo not drawn)	KDM5B inhibitor inconclusive
O=C(c1cccc(Cl)c1)N1CCC2(C1)C(=O)N(CCc1ccccc1)c1ccccc12 (stereo not drawn)	KDM5B inhibitor inconclusive
Cc1[nH]c(/C=C2\C(=O)Nc3ccccc32)c(C)c1CCC(=O)O	none (no result: IP6K1 inh, KDM5B inhibitor) | IP6K1 inh cnf inactive
Cc1ccc(-c2cc(C(F)(F)F)nn2-c2ccc(S(N)(=O)=O)cc2)cc1	none (no result: KDM5B inhibitor)
Cc1oc2ncn(CC(C)C)c(=O)c2c1C(=O)NCCCN(Cc1ccccc1)C(C)C	IP6K1 inh -29 | IP6K1 inh cnf inactive
O=C(Nc1ccc(F)cc1)c1c[nH]c2cccnc12	none
Cc1ccc(-c2nnc(C3CN(C(=O)c4cc(F)cc(F)c4)CC34CCOCC4)o2)cc1 (stereo not drawn)	none
COc1ccc(N2CCN(CC(O)COc3ccc(C(C)(C)C)cc3)CC2)cc1 (stereo not drawn)	IP6K1 inh -29, KDM5B inhibitor inconclusive | IP6K1 inh cnf inactive
COc1cccc(NC(=O)C2CCN(S(=O)(=O)c3cc(-c4noc(C)n4)ccc3C)CC2)c1	IP6K1 inh -36 | IP6K1 inh cnf inactive
Nc1nc2c(s1)CCN(Cc1ccc(Cl)cc1)CC2	none (no result: KDM5B inhibitor)
CC(C)Cc1nc(CN(C)C(=O)c2cccc(CCC(C)(C)O)c2)no1	IP6K1 inh -32 | IP6K1 inh cnf inactive
COc1ccc(Nc2cc(C(=O)NCc3ccccc3)c3ccccc3n2)cc1	IP6K1 inh -44.2 | IP6K1 inh cnf inactive
COc1ccc(C(=O)N(Cc2cc(OC)c(OC)c(OC)c2)CC2CCCO2)cc1 (stereo not drawn)	IP6K1 inh -25.5, KDM5B inhibitor inconclusive | IP6K1 inh cnf inactive
Fc1ccc(CNc2ncncc2-c2nc(-c3ccccc3)no2)cc1	KDM5B inhibitor inconclusive
Fc1ccc(CN2CCC(Oc3ccccc3-c3nc(-c4cnccn4)no3)C2)cc1F (stereo not drawn)	none
CC1(COCC2CC2)COc2ccc(C(=O)Nc3cccc([S+](C)(=O)[O-])c3)cc2N1 (stereo not drawn)	KDM5B inhibitor inconclusive
CNC(=O)CCn1ncc2cc(OCc3ccccc3-c3cccc(CO)c3)ccc21	KDM5B inhibitor inconclusive
COc1ccc(CCNc2ncnc3c2CN(c2ccc(Cl)cc2)C(=O)N(C)C3)cc1	KDM5B inhibitor inconclusive
O=C(NOC[C@H](O)CO)c1ccc(F)c(F)c1Nc1ccc(I)cc1F	none (no result: KDM5B inhibitor) | IP6K1 inh cnf inactive
O=C(c1ccc(Cl)nc1)N1CCN(C(=O)c2nc3cccnc3n(C3CC3)c2=O)CC1	none (no result: KDM5B inhibitor)
Fc1cccc(CNc2nc(-c3ccccc3C(F)(F)F)nc3ccccc23)c1	none (no result: IP6K1 inh, KDM5B inhibitor) | IP6K1 inh cnf inactive
Cc1ccc(-c2csc(Nc3ccc(O)cc3)n2)cc1C	none (no result: IP6K1 inh)
CCC(C)NCc1ccccc1 (stereo not drawn)	none (no result: IP6K1 inh)
Cc1ccc(CNC(=O)c2c(Nc3ccccc3C)sc(C(=O)c3ccc(F)cc3)c2N)cc1	IP6K1 inh -26, KDM5B inhibitor inconclusive | IP6K1 inh cnf inactive
CCc1ccc2c(CN3CCc4cc(S(N)(=O)=O)ccc43)cc(=O)oc2c1	none (no result: IP6K1 inh)
C/C(=C\CO[C@@H]1O[C@H](CO[C@H]2OC[C@](O)(CO)[C@H]2O)[C@@H](O)[C@H](O)[C@H]1O)C(C)(C)O	none (no result: KDM5B inhibitor)
COc1ccc(-c2nc3cc(C)ccc3cc2CN2CCN(C(C)=O)CC2)cc1	none
Cc1[nH]nc2ccc(-c3cncc(OC[C@@H](N)Cc4ccccc4)c3)cc12	none (no result: KDM5B inhibitor)
C=Cc1ccc(Cn2c(C(=O)O)c(CNCCc3ccco3)c3ccc(C)cc32)cc1	IP6K1 inh -28.9, KDM5B inhibitor inconclusive | IP6K1 inh cnf inactive
CCc1ccc2oc(=O)cc(CN3CCN(CC(=O)NC4CCCCC4)CC3)c2c1	none (no result: IP6K1 inh)
CC(OC(=O)c1ccccc1Oc1ccccc1)C(=O)Nc1cccc(C(F)(F)F)c1 (stereo not drawn)	none (no result: IP6K1 inh)
CCc1cccc(NC(=O)c2cc3c(=O)n(Cc4ccccc4)ccc3nc2C)c1	IP6K1 inh -27, KDM5B inhibitor inconclusive | IP6K1 inh cnf inactive
Cc1ccc(Sc2c(C)nn(C(=O)COc3ccccc3)c2C)cc1	IP6K1 inh -36, KDM5B inhibitor inconclusive | IP6K1 inh cnf inconclusive
COc1ccc(CN2CCCC3(CC(c4ccccc4)=NO3)C2)cc1 (stereo not drawn)	none
O=C1N(c2ccccc2)c2ccccc2C12CCN([S+](=O)([O-])c1cccc(C(F)(F)F)c1)C2 (stereo not drawn)	none
O=C(NCCCN1CCCC1)c1ccc2c(c1)N(S(=O)(=O)c1ccccc1F)CC2	none
O=C(C1CC(=O)N(c2n[nH]c3cccc(F)c23)C1)N1CCN(Cc2ccccc2)CC1 (stereo not drawn)	none
Cc1noc(-c2ccc(OC3CN(C(=O)c4sccc4C)C3)cc2)n1	none
COc1ccc(-c2nnc3ccc(N4CCN(c5ccccn5)CC4)nn23)nc1	none
Nc1cccc(-c2ccc(N3CCOCC3)nn2)c1	IP6K1 inh -30 | IP6K1 inh cnf inconclusive
CC1CN(c2ccc(Cl)cc2)C(=O)CN1C(=O)CCn1cccc1 (stereo not drawn)	IP6K1 inh -33.4, KDM5B inhibitor inconclusive | IP6K1 inh cnf inactive
O=C(NC1CCCN(c2cc(-c3ccc(F)cc3)[nH]n2)C1)c1ccccc1Cl (stereo not drawn)	none
C[C@@H]1CCN(C(=O)CC#N)C[C@@H]1N(C)c1ncnc2[nH]ccc12	none (no result: IP6K1 inh, KDM5B inhibitor) | IP6K1 inh cnf inactive
Oc1cccc(Nc2ncnc3sc4c(c23)CCCC4)c1	IP6K1 inh -28, KDM5B inhibitor inconclusive | IP6K1 inh cnf inconclusive
Cc1nc(-c2ccc(C)c(S(=O)(=O)N3CCC(C(=O)Nc4ccc(Cl)cc4)CC3)c2)no1	IP6K1 inh -26 | IP6K1 inh cnf inactive
O=C(NCCc1ccccc1)c1noc(-c2ccc3c(c2)OCO3)n1	KDM5B inhibitor inconclusive
CCOC(=O)N1CCC(NC(=O)c2cc3ccc(OC)cc3[nH]2)CC1	none (no result: IP6K1 inh)
COc1ccc(C(=O)Nc2ccc3oc(-c4ccccc4C)cc(=O)c3c2)cc1	none (no result: IP6K1 inh)
COCCN[C@@H]1C[C@@H]2c3[nH]c4ccccc4c3C[C@@H](C(=O)OC)N2[C@H](c2ccc(Cl)c(F)c2)C1	KDM5B inhibitor inconclusive
CCOc1ccc(NC(=O)CN(c2ccccc2OCC)S(=O)(=O)c2ccccc2)cc1	none
Cc1ccc(S(=O)(=O)c2nc(-c3ccco3)oc2SCc2ccc(F)cc2)cc1	IP6K1 inh -28, KDM5B inhibitor inconclusive | IP6K1 inh cnf inactive
Cn1c(CNC(=O)C2(C)CCCCC(=O)N2)nc2ccccc21 (stereo not drawn)	none
COc1ccc(CNC(=O)C(=O)NCC(c2ccco2)S(=O)(=O)c2ccc(Cl)cc2)cc1 (stereo not drawn)	IP6K1 inh -29.0 | IP6K1 inh cnf inactive
Cc1ccc(C(NS(=O)(=O)c2ccc(C)cc2)c2cccs2)cc1 (stereo not drawn)	none (no result: IP6K1 inh)
COc1cc(C#N)ccc1OC(C)C(=O)Nc1c(C)cc(C)cc1C (stereo not drawn)	none (no result: IP6K1 inh)
